Results taken from PubChem BioAssay (Tox21).
Unmarked numbers belong to inactive results. Inconclusive results are not listed. A call without a number means that no potency is given here. Calls of active or inactive are those of the source. Unless noted, calls come from the whole dose curve.

How the values were obtained:
[1] = qHTS assay to identify small molecule antagonists of the sonic hedgehog signaling (Shh) pathway (AID 1259369); note: nearly all actives have a fitted effect of over 45% in size
In short: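 For antagonist detection, the reporter line received test compounds together with conditioned medium, incubated 24hr at 37 C, 5% CO2, then luminescence was recorded following 30min room-temperature luciferase reagent incubation.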

[2] = target: Estrogen receptor beta (Homo sapiens) (UniProt Q92731); test: qHTS assay to identify small molecule agonists of the estrogen receptor beta (ER-beta) signaling pathway (AID 1259377; active = well fitted activation curve with a large enough effect in the signal ratio in the repeat runs, not every such curve was filed as active; the % refers to the signal ratio)
In short: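 ER-beta-UAS-bla HEK293T cells in medium with 2% charcoal-stripped FBS were exposed to compounds for 16 h at 37C. Beta-lactamase reporter activity was read as fluorescence after 2 h with LiveBLAzer B/G FRET substrate at room temperature.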

[3] = target: Estrogen receptor beta (Homo sapiens) (UniProt Q92731); test: qHTS assay to identify small molecule antagonists of the estrogen receptor beta (ER-beta) signaling pathway (AID 1259378; active = well fitted inhibition curve with a large enough effect in the signal ratio in the repeat runs, not every such curve was filed as active; the % refers to the signal ratio)
In short: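 ER-beta-UAS-bla HEK293T (GripTite) cells in 2% charcoal-stripped FBS medium were preincubated 6 hr at 37C, dosed with compound, then stimulated with 1 nM E2 (final) for 16 hr; beta-lactamase reporter read by B/G FRET fluorescence after 2 hr substrate loading.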

[4] = qHTS assay to identify small molecule agonists of the androgen receptor (AR) signaling pathway in the presence of an antagonist - cell viability counter screen (AID 1259379; active = well fitted curve in the direction sought with a large enough effect in the repeat runs; an effect the other way counts as inactive or inconclusive;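 note: MDA-kb2 human breast cancer cells carrying an MMTV luciferase reporter; series mostly up to about 92 µM; nearly all actives have a fitted effect of over 25% in size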)
In short: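 Seed MDA-kb2 at 3,000 cells/well; incubate 5 hr, 37C, 0% CO2. Add nilutamide to 3.0uM final, then pin compounds at 15 concentrations. Incubate 16 hr. Add CellTiter-Fluor at 15 hr, read fluorescence after 1 hr.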

[5] = qHTS assay to identify small molecule agonists of the estrogen receptor beta (ER-beta) signaling pathway - cell viability counter screen (AID 1259380; active = well fitted curve in the direction sought with a large enough effect in the repeat runs; an effect the other way counts as inactive or inconclusive; note: nearly all actives have a fitted effect of over 30% in size)
In short: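 CellTiter-Glo read, 30 min RT, same wells as bla assay; cells ER-beta-UAS-bla HEK293T; 16 hr compound, 37C; medium 2% charcoal-stripped FBS.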

[6] = qHTS assay to identify small molecule antagonists of the estrogen receptor beta (ER-beta) signaling pathway - cell viability counter screen (AID 1259382; active = well fitted curve in the direction sought with a large enough effect in the repeat runs; an effect the other way counts as inactive or inconclusive; note: series mostly up to about 92 µM; nearly all actives have a fitted effect of over 55% in size)
In short: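 In this multiplexed counter screen, cells were seeded at 2,000 per well in medium with 2% charcoal-stripped FBS and incubated 6 hr before compound and 1nM final E2 were added. Sixteen hours later, ATP-based luminescence reported viability.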

[7] = target: Estrogen receptor (Homo sapiens) (UniProt P03372); test: qHTS assay to identify small molecule agonists of the estrogen receptor alpha (ER-alpha) signaling pathway in the presence of an antagonist (AID 1259383); note: top concentration of the series differs between compounds; nearly all actives have a fitted effect of over 15% in size
In short: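 Stably transfected VM7Luc4E2 reporter cells, kept 5 days in charcoal-stripped serum, received ICI-182,780 at 10.0nM final before compound addition. Following 22hr incubation at 37C and 5% CO2, luciferase signal was read by luminescence.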

[8] = qHTS assay to identify small molecule agonists or antagonists of the thyroid stimulating hormone receptor (TSHR) signaling pathway - wild type cell line counter screen (AID 1259384)
In short: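 Wild-type HEK293 cells were plated 18 h at 37 C/5% CO2, pin-dosed with compound plus Ro20-1724 medium, held 30 min at room temperature, then given cAMP-d2 and anti-cAMP-cryptate; fluorescence was read after 1 h. Fifteen concentrations, triplicate.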

[9] = target: Thyrotropin receptor (Homo sapiens) (UniProt P16473); test: qHTS assay to identify small molecule antagonists of the thyroid stimulating hormone receptor (TSHR) signaling pathway (AID 1259385); note: nearly all actives have a fitted effect of over 20% in size
In short: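 TSHR-HEK293 cells were plated and held 18 h at 37C/5% CO2, then given compound plus Ro20-1724 and stimulated with TSH at 1.5 ng/mL final. After 30 min at room temperature, cAMP was detected with cAMP-d2/anti-cAMP-cryptate (1 h) by fluorescence.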

[10] = qHTS assay to identify small molecule agonists of the estrogen receptor alpha (ER-alpha) signaling pathway in the presence of an antagonist - cell viability counter screen (AID 1259386; active = well fitted curve in the direction sought with a large enough effect in the repeat runs; an effect the other way counts as inactive or inconclusive;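 note: series mostly up to about 92 µM; cells exposed to compounds for 22 h at 37 °C before the viability read; nearly all actives have a fitted effect of over 30% in size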)
In short: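 Viability counter screen using VM7Luc4E2 (full-length ER-alpha, four ERE-luciferase). The cells were treated with compounds alongside ICI-182,780 10.0nM for 22hr, and live-cell protease fluorescence was quantified with CellTiter-Fluor.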

[11] = target: Progesterone receptor (Homo sapiens) (UniProt P06401); test: qHTS assay to identify small molecule agonists of the progesterone receptor (PR) signaling pathway (AID 1346784); note: nearly all actives have a fitted effect of over 30% in size; note: potency is the fitted concentration of half-maximal effect
In short: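 PR-UAS-bla HEK 293T cells (beta-lactamase reporter under UAS) in 2% charcoal-stripped FBS, dosed with 23 nL compound after 6 hr, incubated 16hr at 37C. LiveBLAzer B/G FRET substrate added, fluorescence read after 2 hours.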

[12] = target: Progesterone receptor (Homo sapiens) (UniProt P06401); test: qHTS assay to identify small molecule antagonists of the progesterone receptor (PR) signaling pathway (AID 1346795; active = well fitted inhibition curve with a large enough effect in the signal ratio in the repeat runs, not every such curve was filed as active; the % refers to the signal ratio)
In short: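 PR-UAS-bla HEK293T cells with beta-lactamase reporter under UAS control, in 2% charcoal-stripped FBS, treated with compounds plus 1 nM promegestone (R5020, final) for 16 hr at 37C. Read-out: FRET beta-lactamase substrate fluorescence after 2 hr at room temperature.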

[13] = qHTS assay to identify small molecule antagonists of the progesterone receptor (PR) signaling pathway - cell viability counter screen (AID 1346798; active = well fitted curve in the direction sought with a large enough effect in the repeat runs; an effect the other way counts as inactive or inconclusive; note: series mostly up to about 92 µM; nearly all actives have a fitted effect of over 50% in size)
In short: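 PR-UAS-bla HEK293T cells, 3,000/well in 2% charcoal-stripped FBS medium, dosed with compounds plus R5020 agonist and incubated 16 h at 37C. Viability then measured in the same wells by CellTiter-Glo luminescence after 30 min at RT.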

[14] = qHTS assay to identify small molecule agonists of the progesterone receptor (PR) signaling pathway - cell viability counter screen (AID 1346799); note: nearly all actives have a fitted effect of over 45% in size
In short: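 Counter screen in the PR-UAS-bla HEK293T wells (2% charcoal-stripped FBS, 16 h compound exposure at 37 C) after the bla read. CellTiter-Glo added, 30 min at room temperature, luminescence read as cell viability.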

[15] = qHTS assay to identify small molecule antagonists of the TGF-beta/Smad signaling pathway - cell viability counter screen (AID 1346824; active = well fitted curve in the direction sought with a large enough effect in the repeat runs; an effect the other way counts as inactive or inconclusive; note: nearly all actives have a fitted effect of over 50% in size)
In short: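 SBE-bla HEK 293T cells were plated overnight at 37 C, then given compounds in DMSO plus TGF-beta1 (added as 0.25 ng/mL solution) for 5 hr. After the bla read, CellTiter-Glo was added to the same wells and luminescence read after 30 min at room temperature.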

[16] = qHTS assay to identify small molecule agonists of the TGF-beta/Smad signaling pathway - cell viability counter screen (AID 1346829; active = well fitted curve in the direction sought with a large enough effect in the repeat runs; an effect the other way counts as inactive or inconclusive; note: top concentration of the series differs between compounds; nearly all actives have a fitted effect of over 45% in size)
In short: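 Cytotoxicity counter screen: CellTiter-Glo luminescence (30 min, room temperature) measured in the SBE-bla HEK 293T reporter wells after 5 hr compound treatment at 37 C and the 2 hr substrate step.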

[17] = target: Thyrotropin-releasing hormone receptor (Homo sapiens) (UniProt P34981); test: qHTS assay to identify small molecule antagonists of the thyrotropin-releasing hormone receptor (TRHR) signaling pathway (AID 1346877; active = well fitted inhibition curve with a large enough effect in the repeat runs, not every such curve was filed as active; note: series mostly up to about 51 µM)
In short: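 Following an 18 h incubation at 37 °C and a 2 h calcium dye load, TRHR-HEK293 cells were exposed to compound (5 min, room temperature) and challenged with TRH, 1 nM final.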

[18] = target: Thyrotropin-releasing hormone receptor (Homo sapiens) (UniProt P34981); test: qHTS assay to identify small molecule agonists of the thyrotropin-releasing hormone receptor (TRHR) signaling pathway (AID 1346891); note: series mostly up to about 58 µM
In short: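 HEK293 cells expressing TRHR plated 18 h at 37 C/5% CO2, calcium dye-loaded 2 h at 37 C, then compound added (agonist mode); kinetic calcium fluorescence read 3 min at 1 s intervals; 15 concentrations in triplicate.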

[19] = target: Androgen receptor (Homo sapiens) (UniProt P10275); test: qHTS assay to identify small molecule agonists of the androgen receptor (AR) signaling pathway in the presence of an antagonist (AID 1259381); note: nearly all actives have a fitted effect of over 15% in size
In short: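 Test compounds at 15 concentrations were incubated for 16hr with MDA-kb2 reporter cells in presence of 3.0uM nilutamide (final). Signal: ONE-Glo luciferase luminescence.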

[20] = qHTS assay to identify small molecule agonists of the TGF-beta/Smad signaling pathway (AID 1346859; active = well fitted activation curve with a large enough effect in the signal ratio in the repeat runs, not every such curve was filed as active; the % refers to the signal ratio; note: series mostly up to about 77 µM)
In short: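 SBE-bla HEK293T cells plated overnight, then compound exposure for 5 h at 37 C. Beta-lactamase reporter read with LiveBLAzer B/G FRET substrate after 2 h at room temperature, fluorescence at 405 nm excitation, 460/530 nm emission.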

Chain of Thyrotropin-releasing hormone receptor (Homo sapiens) (P34981 whole entry, looked up): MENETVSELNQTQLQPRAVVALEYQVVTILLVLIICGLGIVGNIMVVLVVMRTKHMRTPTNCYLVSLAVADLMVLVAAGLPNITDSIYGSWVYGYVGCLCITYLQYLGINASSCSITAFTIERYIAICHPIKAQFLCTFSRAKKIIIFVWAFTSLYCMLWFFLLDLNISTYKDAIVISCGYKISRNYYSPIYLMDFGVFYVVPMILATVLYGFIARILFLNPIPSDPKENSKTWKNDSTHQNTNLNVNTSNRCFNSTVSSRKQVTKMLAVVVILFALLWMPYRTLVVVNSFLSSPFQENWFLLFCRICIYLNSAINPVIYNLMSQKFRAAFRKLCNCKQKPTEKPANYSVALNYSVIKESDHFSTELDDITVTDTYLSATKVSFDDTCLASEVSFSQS
Chain of Estrogen receptor (Homo sapiens) (P03372 whole entry, looked up): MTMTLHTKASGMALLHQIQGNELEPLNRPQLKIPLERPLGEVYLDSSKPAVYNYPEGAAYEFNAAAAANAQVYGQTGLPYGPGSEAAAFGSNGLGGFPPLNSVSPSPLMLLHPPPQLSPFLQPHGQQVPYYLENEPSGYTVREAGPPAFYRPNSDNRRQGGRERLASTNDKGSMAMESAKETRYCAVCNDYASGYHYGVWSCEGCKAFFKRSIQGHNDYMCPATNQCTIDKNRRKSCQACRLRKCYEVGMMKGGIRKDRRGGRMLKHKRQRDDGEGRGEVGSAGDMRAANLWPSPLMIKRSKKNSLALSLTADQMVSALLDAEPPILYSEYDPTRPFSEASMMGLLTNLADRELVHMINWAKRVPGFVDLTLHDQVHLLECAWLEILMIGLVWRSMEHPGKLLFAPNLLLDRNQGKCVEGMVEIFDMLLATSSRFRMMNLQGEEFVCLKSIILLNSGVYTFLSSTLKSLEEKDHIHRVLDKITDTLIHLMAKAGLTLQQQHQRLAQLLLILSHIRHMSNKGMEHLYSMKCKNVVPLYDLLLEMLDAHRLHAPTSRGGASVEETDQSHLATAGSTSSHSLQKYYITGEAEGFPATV
Chain of Estrogen receptor beta (Homo sapiens) (Q92731 whole entry, looked up): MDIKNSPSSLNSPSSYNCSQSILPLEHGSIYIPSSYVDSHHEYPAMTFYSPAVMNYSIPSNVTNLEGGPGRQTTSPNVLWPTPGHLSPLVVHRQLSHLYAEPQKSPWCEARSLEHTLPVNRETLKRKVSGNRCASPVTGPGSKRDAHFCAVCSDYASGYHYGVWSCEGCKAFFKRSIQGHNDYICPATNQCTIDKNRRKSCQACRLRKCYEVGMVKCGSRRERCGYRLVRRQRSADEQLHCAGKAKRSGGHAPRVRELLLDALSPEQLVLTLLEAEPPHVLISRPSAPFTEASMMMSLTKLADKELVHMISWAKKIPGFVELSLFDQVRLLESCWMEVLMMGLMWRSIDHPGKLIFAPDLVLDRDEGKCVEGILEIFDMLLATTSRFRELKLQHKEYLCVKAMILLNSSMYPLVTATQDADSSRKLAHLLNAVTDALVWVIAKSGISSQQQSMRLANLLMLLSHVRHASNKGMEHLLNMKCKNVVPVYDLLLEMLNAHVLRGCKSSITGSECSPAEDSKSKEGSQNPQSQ
Chain of Progesterone receptor (Homo sapiens) (P06401 whole entry, looked up): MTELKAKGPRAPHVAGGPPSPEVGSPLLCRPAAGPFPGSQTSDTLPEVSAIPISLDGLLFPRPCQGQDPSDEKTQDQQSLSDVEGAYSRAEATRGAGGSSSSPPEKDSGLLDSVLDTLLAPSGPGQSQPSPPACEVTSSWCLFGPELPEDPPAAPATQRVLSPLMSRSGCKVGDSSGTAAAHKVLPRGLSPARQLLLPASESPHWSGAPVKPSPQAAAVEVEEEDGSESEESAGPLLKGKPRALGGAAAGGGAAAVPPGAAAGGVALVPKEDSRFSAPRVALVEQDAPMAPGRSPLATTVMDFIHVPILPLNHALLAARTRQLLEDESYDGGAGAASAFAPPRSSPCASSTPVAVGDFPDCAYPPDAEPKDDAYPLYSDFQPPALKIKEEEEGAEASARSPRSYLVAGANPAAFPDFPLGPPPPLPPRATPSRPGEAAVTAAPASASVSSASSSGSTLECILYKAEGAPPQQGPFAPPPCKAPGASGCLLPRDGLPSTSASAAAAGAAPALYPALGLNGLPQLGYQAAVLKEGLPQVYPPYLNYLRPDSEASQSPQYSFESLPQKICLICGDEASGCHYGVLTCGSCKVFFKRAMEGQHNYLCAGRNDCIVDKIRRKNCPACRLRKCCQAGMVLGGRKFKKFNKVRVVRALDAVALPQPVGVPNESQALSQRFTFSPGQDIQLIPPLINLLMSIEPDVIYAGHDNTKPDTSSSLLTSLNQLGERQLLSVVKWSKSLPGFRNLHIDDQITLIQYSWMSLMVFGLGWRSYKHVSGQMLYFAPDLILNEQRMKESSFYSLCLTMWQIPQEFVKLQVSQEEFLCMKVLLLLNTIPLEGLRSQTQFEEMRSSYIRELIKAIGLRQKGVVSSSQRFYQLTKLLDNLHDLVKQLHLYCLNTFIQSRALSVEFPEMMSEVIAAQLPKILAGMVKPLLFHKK
Chain of Thyrotropin receptor (Homo sapiens) (P16473 whole entry, looked up): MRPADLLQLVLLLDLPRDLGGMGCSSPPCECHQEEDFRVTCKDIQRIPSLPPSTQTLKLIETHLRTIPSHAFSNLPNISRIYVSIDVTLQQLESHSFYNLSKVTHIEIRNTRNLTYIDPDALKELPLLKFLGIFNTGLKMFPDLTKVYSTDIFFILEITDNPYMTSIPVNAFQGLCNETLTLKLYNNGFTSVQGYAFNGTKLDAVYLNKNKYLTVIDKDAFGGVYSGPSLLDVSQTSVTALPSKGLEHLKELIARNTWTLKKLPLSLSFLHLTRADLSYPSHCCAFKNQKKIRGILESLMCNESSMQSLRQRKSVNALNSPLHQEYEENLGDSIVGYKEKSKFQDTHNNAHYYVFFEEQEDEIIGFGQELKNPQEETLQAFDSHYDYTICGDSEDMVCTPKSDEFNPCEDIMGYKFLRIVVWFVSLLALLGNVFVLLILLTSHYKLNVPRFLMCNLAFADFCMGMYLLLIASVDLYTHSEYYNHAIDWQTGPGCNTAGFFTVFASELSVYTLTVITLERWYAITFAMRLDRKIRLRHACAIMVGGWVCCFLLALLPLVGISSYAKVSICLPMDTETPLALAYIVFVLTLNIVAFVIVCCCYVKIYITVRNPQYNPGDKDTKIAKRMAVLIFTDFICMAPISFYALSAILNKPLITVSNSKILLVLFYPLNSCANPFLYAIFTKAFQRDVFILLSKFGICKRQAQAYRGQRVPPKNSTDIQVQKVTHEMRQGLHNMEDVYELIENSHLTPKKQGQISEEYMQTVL
Chain of Androgen receptor (Homo sapiens) (P10275 whole entry, looked up): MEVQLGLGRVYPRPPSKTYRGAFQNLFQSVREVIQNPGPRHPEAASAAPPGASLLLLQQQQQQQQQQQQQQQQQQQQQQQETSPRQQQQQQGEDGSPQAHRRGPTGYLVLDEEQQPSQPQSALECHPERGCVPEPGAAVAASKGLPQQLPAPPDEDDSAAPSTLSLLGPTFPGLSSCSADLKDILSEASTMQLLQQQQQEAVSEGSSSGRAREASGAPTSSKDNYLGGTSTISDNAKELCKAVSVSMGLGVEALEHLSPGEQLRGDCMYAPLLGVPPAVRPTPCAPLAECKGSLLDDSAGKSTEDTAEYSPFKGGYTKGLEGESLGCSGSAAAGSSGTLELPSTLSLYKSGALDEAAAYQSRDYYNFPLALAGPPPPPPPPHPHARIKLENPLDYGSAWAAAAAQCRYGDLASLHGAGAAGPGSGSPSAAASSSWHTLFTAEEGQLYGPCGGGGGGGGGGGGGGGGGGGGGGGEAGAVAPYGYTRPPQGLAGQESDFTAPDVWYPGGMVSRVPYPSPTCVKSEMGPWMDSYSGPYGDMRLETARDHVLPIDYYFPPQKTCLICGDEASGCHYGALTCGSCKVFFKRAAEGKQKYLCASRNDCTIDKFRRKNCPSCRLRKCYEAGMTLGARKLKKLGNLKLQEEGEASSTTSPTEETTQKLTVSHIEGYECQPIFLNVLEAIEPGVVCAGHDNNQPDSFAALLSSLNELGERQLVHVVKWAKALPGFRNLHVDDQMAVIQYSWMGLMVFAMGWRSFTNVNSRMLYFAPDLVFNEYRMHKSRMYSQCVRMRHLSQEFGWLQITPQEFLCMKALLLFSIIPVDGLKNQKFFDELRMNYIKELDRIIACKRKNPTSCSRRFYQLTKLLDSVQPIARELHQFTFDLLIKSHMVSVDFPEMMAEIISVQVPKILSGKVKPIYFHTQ

C1COC(NC(C2CC2)C2CC2)=N1
Potency [1]: inactive | outcome [2]: inactive | Potency [3]: inactive | Potency [4]: inactive | Potency [5]: inactive | Potency [6]: inactive | Potency [7]: inactive | Potency [8]: inactive | Potency [9]: inactive | Potency [10]: inactive | Potency [11]: inactive | Potency [12]: inactive | Potency [13]: inactive | Potency [14]: inactive | Potency [15]: inactive | Potency [16]: inactive | Potency [17]: inactive | Potency [18]: inactive

CN1C(=O)c2ccc([N+](=O)[O-])cc2C1=O
Potency [1]: inactive | outcome [2]: inactive | Potency [3]: inactive | Potency [4]: inactive | Potency [5]: inactive | Potency [19]: inactive | Potency [6]: inactive | Potency [7]: inactive | Potency [8]: inactive | Potency [9]: inactive | Potency [10]: inactive | Potency [13]: inactive | Potency [14]: inactive | Potency [15]: inactive | outcome [20]: inactive | Potency [17]: inactive | Potency [18]: inactive

OCC(CO)N[C@H]1C[C@](O)(CO)[C@@H](O)[C@H](O)[C@H]1O
Potency [1]: inactive | outcome [2]: inactive | Potency [3]: inactive | Potency [4]: inactive | Potency [5]: inactive | Potency [19]: inactive | Potency [6]: inactive | Potency [7]: inactive | Potency [8]: inactive | Potency [9]: inactive | Potency [10]: inactive | Potency [11]: inactive | Potency [13]: inactive | Potency [14]: inactive | Potency [15]: inactive | Potency [16]: inactive | Potency [17]: inactive | Potency [18]: inactive

CCCCCCCCCCCCCCCCCl
activity change, negative = inhibition [1]: 30% [at 19 µM] | activation [2]: 1.06% [at 19 µM] | activity, negative = inhibition [3]: 9.46% [at 19 µM] | activity change, negative = cytotoxicity [4]: 1.7% [at 19 µM] | activity change, negative = cytotoxicity [5]: 3.21% [at 19 µM] | activity change, negative = cytotoxicity [6]: 3.31% [at 19 µM] | activation [7]: -0.0791% [at 19 µM] | cAMP activity change [8]: 0.656% [at 18.9 µM, hits give high values] | activity change, negative = cytotoxicity [10]: -1.56% [at 19 µM] | Potency [11]: 3.84 µM (active) | activity change, negative = inhibition [12]: 4.71% [at 18.9 µM] | activity change, negative = cytotoxicity [13]: -2.11% [at 18.9 µM] | viability change, negative = cytotoxic [15]: 1.48% [at 15.8 µM] | activity, negative = inhibition [17]: 3.5% [at 10.5 µM] | activation [18]: -0.271% [at 11.8 µM]

CCCCN(CCO)CCCC
Potency [1]: inactive | outcome [2]: inactive | Potency [3]: inactive | Potency [4]: inactive | Potency [5]: inactive | Potency [6]: inactive | Potency [7]: inactive | Potency [8]: inactive | Potency [9]: inactive | Potency [10]: inactive | Potency [11]: inactive | Potency [12]: inactive | Potency [13]: inactive | Potency [14]: inactive | Potency [15]: inactive | Potency [16]: inactive | outcome [20]: inactive | Potency [17]: inactive | Potency [18]: inactive

CC(=O)N[C@@H](CS)C(=O)O
Potency [1]: inactive | outcome [2]: inactive | Potency [3]: inactive | Potency [4]: inactive | Potency [5]: inactive | Potency [6]: inactive | Potency [7]: inactive | Potency [8]: inactive | Potency [9]: inactive | Potency [10]: inactive | Potency [11]: inactive | Potency [12]: inactive | Potency [13]: inactive | Potency [14]: inactive | Potency [15]: inactive | Potency [16]: inactive | outcome [20]: inactive
